Among the data in PubChem BioAssay (NCI) are growth values, retold here.

Compounds without any hit were thinned out: in the full panel of roughly 83,000, 20% have a hit.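 Compound tested at a single concentration for 48 hours in 96-well plates; a percent growth value below 10 was scored as active.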 Unmarked numbers belong to inactive results. Activity calls are given as the source filed them.

Common to all, as to test: NCI-60 one-dose screen, 48 h (100 = growth as untreated, 0 = no growth, -100 = all killed)
Holding throughout (conditions): 10 µM unless noted

Test [1] deals with MOLT-4 leukemia.
Test [2] has as its system RPMI-8226 leukemia.
Test [3] concerns OVCAR-8 ovarian.
For test [4], the system named is OVCAR-5 ovarian.
Test [5] has as its system OVCAR-4 ovarian.
The subject of test [6] is SK-OV-3 ovarian.
The subject of test [7] is IGROV1 ovarian.
Test [8] has as its system OVCAR-3 ovarian.
Test [9] concerns HS 578T breast.
The subject of test [10] is NCI/ADR-RES ovarian.
The subject of test [11] is T-47D breast.
In test [12] the test system is BT-549 breast.
Test [13] deals with MDA-MB-435 melanoma.
Test [14] has as its system SW-620 colon.
Test [15] relates to MCF7 breast.
Test [16] has as its system HCT-116 colon.
Test [17] relates to HCC-2998 colon.
In test [18] the test system is KM12 colon.

On to `Cn1cc(-c2csc(-c3cn(CCCCN4CCCCC4)c4ccccc34)n2)c2cccnc21`, for which the growth in [1] was -55% (active); in test [2], -31.1% (active); in test [3], -58.8% (active); in test [4], 96.8%; in test [5], 82.3%; in test [6], 87.6%. Further, the growth in test [7] is 70.6%; in test [8], -75.2% (active); in test [9] it was 61%; in test [10], -17.4% (active); in test [11], 88.4%; in test [12], 69.2%. Moreover, the growth in test [13] is -79.6% (active); in test [14], -65.2% (active); in test [15], -65.9% (active); in test [16] it was -90.4% (active); in test [17] it was 87.2%; in test [18], 0.281% (active).

For the compound `CC[C@H](C)[C@H](NC(=O)[C@H]1CCCCN1C)C(=O)N(C)[C@H](C[C@@H](O)c1nc(C(=O)N[C@@H](Cc2ccccc2)C[C@H](C)C(=O)O)cs1)C(C)C`, the growth in test [1] is 79%; in [2], 59.8%; in test [3], 93.5%; in [4], 101%; in [5], 98%; in [6] it was 97%. In addition, the growth in [7] was 76.6%; in test [8], 63.2%; in test [9], 75.7%; in [10] it was 109%; in test [11], 81.5%; in test [12] it was 88.5%. Moreover, the growth in [13] is 18.9%; in test [14] it was 58.6%; in test [15], 29.9%; in [16], 77.7%; in test [17] it was 99.9%; in test [18], 72.7%.

Take `CCn1nccc1NC(=O)C(=O)c1cn(Cc2ccc(F)cc2)c2cccc(OC)c12`: the growth in test [1] was 66.4%; in [2], 59.9%; in [3] it was 92.2%; in [4] it was 96.8%; in [5], 94.8%; in test [6], 100%. Moreover, the growth is 3.65% (active) in test [7]; 94% in test [8]; 89% in [9]; 90.2% in [10]; 80.5% in [11]; 86.1% in [12]. Besides, the growth in test [14] was 93.3%; in test [15], 97.3%; in test [16] it was 51.1%; in [17] it was 102%; in [18], 97.2%.

With `CCCCN(CCCC)P(=O)(Oc1ccccc1)Oc1ccccc1`, the growth was 39.4% in test [1]; 54.4% in test [2]; 84.1% in [3]; 94.1% in test [4]; 51.5% in test [5]; 66.7% in [6]. Moreover, the growth is 57.3% in test [7]; 87.2% in test [8]; 85.3% in test [9]; 51.4% in test [10]; 47.4% in test [11]; 73.5% in [12]. Besides, the growth in test [13] is 71.4%; in test [14], 52%; in test [16] it was 29.2%; in [17] it was 83.7%; in [18] it was 58.6%.

Turning to `CC1=C(CNO)C2=C(C)C3(CC3)[C@@](C)(O)C(=O)C2=C1`, the growth was 51% in [1]; 99.4% in test [2]; 34.5% in test [3]; 1.01% (active) in [4]; -8.4% (active) in [5]; 4% (active) in [6]. For the same compound, the growth in test [7] was -8.2% (active); in test [8], -16.5% (active); in [9], 40.2%; in [10], 29.7%; in test [11], -3.61% (active); in test [12] it was -13% (active). Further, the growth in test [13] was 92.1%; in [14] it was 65.7%; in test [15] it was 10.6%; in test [16] it was 2.04% (active); in [17], -33.4% (active); in test [18] it was 70%.

With `CC[C@H](C)[C@H](NC(=O)C12CC(NC(C)=O)(C1)C2)C(=O)N(C)[C@H](C[C@@H](OC(C)=O)c1nc(C(=O)N[C@@H](Cc2ccccc2)C[C@H](C)C(=O)OC)cs1)C(C)C`, the growth in test [1] is 21.4%; in test [2] it was 6.56% (active); in [3], 17.2%; in [4], 44%; in test [5] it was 43.3%; in test [6] it was 27%. The growth in test [7] was 35.4%; in [8], -42.3% (active); in test [9], 15.8%; in [10], 80.5%; in [11] it was 50.1%; in [12] it was 4.76% (active). The growth in test [13] is -59% (active); in test [14], 23.7%; in test [16] it was 3.73% (active); in test [17], 24.8%; in [18], 12.5%.

On to `NC(N)=N/N=C\c1c[nH]c2ccc(Br)cc12`, for which the growth in [1] is 79.2%; in test [2], 80.8%; in test [3] it was 83.1%; in test [4], 91.8%; in [5] it was 97.2%; in [6] it was 97.4%. In addition, the growth in [7] was 101%; in test [8] it was 81.4%; in [9], 80.6%; in test [10], 87%; in [11], 36.6%; in [12], 23.7%. For the same compound, the growth in test [13] was 98.1%; in test [14], 101%; in [15], 75.4%; in test [16] it was 92%; in [18] it was 94.9%.

Turning to `CN(C)CCCOc1ccc2c(c1)c(C(=O)C(=O)NCCO)cn2Cc1ccccc1`, the growth in test [1] is 111%; in [2], 106%; in test [3], 98.1%; in test [4], 108%; in test [5], 105%; in [6], 110%. The growth in test [7] was 99.6%; in [8] it was 108%; in test [9], 99.6%; in [10], 108%; in test [11] it was 95.2%; in test [12], 98.4%. Further, the growth in test [13] is 103%; in [14] it was 105%; in test [15] it was 91.5%; in test [16], 98.7%; in [17], 115%; in test [18], 104%.
